These results are taken from ChEMBL document CHEMBL3988442, “University of Dundee, Small-Polar-MMV Screening Library” (2021).

For some assays here: Results with a measured potency or affinity are listed apart.

Set-up in all cases: scale not given: direction of the effect not stated beside the values
The target of assay [1] is Protein translocase subunit SecA (Escherichia coli (strain K12)) (UniProt P10408). In words: Assay to Identify E. coli SecA ATPase Inhibitors. The format is functional. The following applies: 30 µM.
Assay [2] addresses T1, Ubiquitin-activating enzyme e1, putative (Leishmania donovani (strain BPK282A1)) (UniProt E9BSI1).
T1 sequence (whole entry): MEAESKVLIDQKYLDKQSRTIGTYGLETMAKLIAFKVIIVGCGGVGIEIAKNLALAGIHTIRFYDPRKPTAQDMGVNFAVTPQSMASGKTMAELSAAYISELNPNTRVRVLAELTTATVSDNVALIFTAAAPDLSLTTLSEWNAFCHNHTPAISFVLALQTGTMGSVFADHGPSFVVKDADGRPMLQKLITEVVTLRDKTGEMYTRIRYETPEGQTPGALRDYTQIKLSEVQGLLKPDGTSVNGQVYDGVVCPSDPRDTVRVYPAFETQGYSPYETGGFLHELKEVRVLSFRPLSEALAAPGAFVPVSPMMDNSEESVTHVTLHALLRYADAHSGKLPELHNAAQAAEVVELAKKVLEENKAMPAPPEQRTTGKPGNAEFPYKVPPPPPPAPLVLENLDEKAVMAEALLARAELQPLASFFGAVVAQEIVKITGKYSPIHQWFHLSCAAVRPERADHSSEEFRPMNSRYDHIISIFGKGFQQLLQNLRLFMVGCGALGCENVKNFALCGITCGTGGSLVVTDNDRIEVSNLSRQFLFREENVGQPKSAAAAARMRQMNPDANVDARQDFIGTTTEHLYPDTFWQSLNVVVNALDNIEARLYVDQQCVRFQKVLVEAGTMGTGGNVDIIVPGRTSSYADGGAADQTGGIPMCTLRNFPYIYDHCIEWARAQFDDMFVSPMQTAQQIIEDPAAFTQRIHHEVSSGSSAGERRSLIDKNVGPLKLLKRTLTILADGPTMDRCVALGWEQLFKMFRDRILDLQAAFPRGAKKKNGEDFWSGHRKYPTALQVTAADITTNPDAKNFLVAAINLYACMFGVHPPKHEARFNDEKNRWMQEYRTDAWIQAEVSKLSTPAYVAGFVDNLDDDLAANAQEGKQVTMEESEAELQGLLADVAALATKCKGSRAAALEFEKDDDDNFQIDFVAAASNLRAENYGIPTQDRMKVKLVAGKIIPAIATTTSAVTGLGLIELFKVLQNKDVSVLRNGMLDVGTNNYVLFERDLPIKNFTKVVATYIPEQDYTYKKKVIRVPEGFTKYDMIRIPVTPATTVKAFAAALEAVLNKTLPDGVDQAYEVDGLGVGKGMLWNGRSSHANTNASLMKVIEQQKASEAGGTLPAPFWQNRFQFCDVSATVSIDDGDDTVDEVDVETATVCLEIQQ
In words: Leishmania donovani Ubiquitin Activating Enzyme (LdE1). The format is functional. The following applies: 30 µM.

For assay [3], the target named is AMP-activated protein kinase, AMPK (Homo sapiens) (UniProt P54646+O43741+P54619+Q9UGJ0+Q9Y478+Q13131+Q9UGI9). In words: AMP-dependent Kinase enzyme assay. An in vitro enzyme assay that detects ADP turnover that is directly proportional to AMPK activity. This uses naive AMPK that is activated during the assay with MK-8722. The following applies: 30 µM. It counts as functional.

Assay [4] concerns the target Sialic acid-binding Ig-like lectin 9 (Homo sapiens) (UniProt Q9Y336). In words: Hs-Siglec9 ALPHAscreen SOP 20170721. The following applies: 10 µM.
Assay [5] relates to Trypanosoma cruzi. In words: Trypanosoma cruzi phosphomannomutase and mannose-1-phosphate guanylyltransferase assay. It counts as functional. The following applies: 10 µM.
Assay [6] has as its target T2, Arginase-2, mitochondrial (Homo sapiens) (UniProt P78540).
T2 sequence (whole entry): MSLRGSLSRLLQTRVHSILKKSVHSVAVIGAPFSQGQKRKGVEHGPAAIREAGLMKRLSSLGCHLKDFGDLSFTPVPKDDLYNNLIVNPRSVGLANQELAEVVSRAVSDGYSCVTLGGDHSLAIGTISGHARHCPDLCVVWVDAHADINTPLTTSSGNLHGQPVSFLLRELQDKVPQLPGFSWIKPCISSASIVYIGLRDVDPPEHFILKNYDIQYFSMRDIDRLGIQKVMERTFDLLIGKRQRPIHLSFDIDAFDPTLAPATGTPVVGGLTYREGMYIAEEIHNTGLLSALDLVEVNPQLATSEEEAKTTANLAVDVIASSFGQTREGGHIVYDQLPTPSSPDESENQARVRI
In words: in vitro enzyme assay to detect the production of urea directly proportional to the activity of Arginase II. Note: in the data most compounds retested in dose-response had high values. The following applies: 33.3 µM. The format is functional.

Assay [7] has as its target T3, Proteasome subunit beta (Trypanosoma cruzi) (UniProt O96673).
T3 sequence (whole entry): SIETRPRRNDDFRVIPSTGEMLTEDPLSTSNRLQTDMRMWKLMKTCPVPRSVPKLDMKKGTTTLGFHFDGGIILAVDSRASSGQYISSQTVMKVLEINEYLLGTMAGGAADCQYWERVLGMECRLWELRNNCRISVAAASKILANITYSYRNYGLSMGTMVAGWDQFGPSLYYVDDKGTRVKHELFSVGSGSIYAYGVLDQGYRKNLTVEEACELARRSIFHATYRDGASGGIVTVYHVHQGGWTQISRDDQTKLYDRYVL
In words: Trypanosoma cruzi proteasome chymotrypsin-like activity (TcProtChymo) assay. Note: in the data most compounds retested in dose-response had high values. It counts as functional. The following applies: 9.37 µM.

Assay [8] is filed under the species Homo sapiens. In words: To identify inhibition of the IFN signalling (Jak-Stat) pathway via expression of an eGFP reporter gene under the control of an IFN-stimulated response element (ISRE) containing MxA promoter. The following applies: 30 µM. The format is functional. On the technique in general: In a reporter assay the amount or activity of a reporter protein is the signal.

For assay [9], the target named is T4, Tyrosyl-tRNA synthetase, putative (Trypanosoma cruzi (strain CL Brener)) (UniProt Q4DSP6).
T4 sequence (whole entry): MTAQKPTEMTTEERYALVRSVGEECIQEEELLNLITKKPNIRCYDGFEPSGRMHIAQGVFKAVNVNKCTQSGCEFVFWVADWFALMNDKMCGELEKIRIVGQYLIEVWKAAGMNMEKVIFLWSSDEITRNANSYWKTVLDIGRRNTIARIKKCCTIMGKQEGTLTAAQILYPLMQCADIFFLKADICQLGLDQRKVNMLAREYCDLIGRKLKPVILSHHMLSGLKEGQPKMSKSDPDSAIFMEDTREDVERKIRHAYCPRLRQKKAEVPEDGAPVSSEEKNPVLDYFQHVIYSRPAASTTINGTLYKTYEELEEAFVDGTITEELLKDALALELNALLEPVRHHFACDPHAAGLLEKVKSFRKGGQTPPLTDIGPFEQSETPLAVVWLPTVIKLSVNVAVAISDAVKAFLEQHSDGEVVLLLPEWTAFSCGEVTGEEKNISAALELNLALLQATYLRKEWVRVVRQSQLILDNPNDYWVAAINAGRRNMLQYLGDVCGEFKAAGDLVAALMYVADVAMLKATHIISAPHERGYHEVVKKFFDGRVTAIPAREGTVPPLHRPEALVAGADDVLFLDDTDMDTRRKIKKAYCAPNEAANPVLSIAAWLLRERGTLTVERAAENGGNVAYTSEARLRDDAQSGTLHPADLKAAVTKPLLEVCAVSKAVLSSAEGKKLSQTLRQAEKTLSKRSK
In words: Trypanosoma cruzi tyrosyl tRNA synthetase (TcYRS) _High Tyrosine SOP. Note: in the data most compounds retested in dose-response had high values. It counts as functional. The following applies: 30 µM.

Assay [10] addresses T4, Tyrosyl-tRNA synthetase, putative (Trypanosoma cruzi (strain CL Brener)). In words: Trypanosoma cruzi tyrosyl tRNA synthetase (TcYRS) SOP. The format is functional. The following applies: 30 µM.
Assay [11] addresses Chromo domain-containing protein 1 (Saccharomyces cerevisiae (strain ATCC 204508 / S288c) (Baker's yeast)) (UniProt P32657). In words: ScCHD-1 Enzyme Inhibition Assay. Note: in the data most compounds retested in dose-response had high values. The format is functional. The following applies: 30 µM.

Sequence of Chromo domain-containing protein 1 (Saccharomyces cerevisiae (strain ATCC 204508 / S288c) (Baker's yeast)) (P32657 whole entry, the tested form may be a part): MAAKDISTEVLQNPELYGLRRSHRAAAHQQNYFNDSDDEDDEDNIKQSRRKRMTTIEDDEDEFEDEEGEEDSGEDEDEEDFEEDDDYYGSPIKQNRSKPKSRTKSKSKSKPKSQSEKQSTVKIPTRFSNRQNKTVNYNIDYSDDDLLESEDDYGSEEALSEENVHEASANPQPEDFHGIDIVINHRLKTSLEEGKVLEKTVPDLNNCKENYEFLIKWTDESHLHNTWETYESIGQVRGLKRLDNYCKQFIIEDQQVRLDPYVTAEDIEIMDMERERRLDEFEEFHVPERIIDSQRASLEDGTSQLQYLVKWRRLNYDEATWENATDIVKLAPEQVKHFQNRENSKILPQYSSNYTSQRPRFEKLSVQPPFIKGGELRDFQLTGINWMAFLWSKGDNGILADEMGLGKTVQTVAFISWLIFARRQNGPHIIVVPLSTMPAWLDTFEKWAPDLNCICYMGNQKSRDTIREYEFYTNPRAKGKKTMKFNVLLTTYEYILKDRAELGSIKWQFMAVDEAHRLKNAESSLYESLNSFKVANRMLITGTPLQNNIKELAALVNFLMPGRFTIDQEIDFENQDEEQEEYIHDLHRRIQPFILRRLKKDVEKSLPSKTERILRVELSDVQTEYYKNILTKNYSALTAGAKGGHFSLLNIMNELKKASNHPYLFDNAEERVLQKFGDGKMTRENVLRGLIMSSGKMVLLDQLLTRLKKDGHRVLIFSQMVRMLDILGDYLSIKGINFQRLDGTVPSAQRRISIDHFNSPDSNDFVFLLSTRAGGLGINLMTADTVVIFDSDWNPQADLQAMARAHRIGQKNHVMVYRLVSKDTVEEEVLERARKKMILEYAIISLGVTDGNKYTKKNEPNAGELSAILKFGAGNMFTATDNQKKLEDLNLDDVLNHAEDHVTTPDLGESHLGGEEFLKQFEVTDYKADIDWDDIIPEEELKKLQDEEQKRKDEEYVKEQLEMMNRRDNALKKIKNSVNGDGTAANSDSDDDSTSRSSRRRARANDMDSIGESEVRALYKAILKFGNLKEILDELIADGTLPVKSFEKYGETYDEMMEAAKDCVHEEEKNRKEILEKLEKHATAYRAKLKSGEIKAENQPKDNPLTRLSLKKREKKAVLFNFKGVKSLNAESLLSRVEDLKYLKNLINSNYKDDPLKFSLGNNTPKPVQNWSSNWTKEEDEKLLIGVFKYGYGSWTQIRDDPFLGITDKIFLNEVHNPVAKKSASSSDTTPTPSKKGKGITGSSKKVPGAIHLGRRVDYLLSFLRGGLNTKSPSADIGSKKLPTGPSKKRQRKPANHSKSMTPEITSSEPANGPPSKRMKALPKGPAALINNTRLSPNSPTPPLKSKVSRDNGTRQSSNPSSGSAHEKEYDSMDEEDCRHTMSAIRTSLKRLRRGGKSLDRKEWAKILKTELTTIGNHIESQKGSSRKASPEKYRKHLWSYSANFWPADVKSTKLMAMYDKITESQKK
Sequence of Sialic acid-binding Ig-like lectin 9 (Homo sapiens) (Q9Y336 whole entry): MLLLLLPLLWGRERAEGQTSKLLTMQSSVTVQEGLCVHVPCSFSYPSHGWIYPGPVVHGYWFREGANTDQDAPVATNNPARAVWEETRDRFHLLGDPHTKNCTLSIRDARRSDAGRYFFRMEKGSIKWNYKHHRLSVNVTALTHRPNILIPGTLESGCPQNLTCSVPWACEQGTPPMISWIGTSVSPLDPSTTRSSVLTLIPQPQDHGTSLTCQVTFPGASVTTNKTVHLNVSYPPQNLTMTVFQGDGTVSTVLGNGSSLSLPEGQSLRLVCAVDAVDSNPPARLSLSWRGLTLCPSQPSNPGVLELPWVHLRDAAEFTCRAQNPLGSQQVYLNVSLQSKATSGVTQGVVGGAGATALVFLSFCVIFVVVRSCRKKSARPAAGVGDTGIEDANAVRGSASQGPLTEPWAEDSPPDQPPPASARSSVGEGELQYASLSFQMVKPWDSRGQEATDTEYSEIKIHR
Sequence of Protein translocase subunit SecA (Escherichia coli (strain K12)) (P10408 whole entry): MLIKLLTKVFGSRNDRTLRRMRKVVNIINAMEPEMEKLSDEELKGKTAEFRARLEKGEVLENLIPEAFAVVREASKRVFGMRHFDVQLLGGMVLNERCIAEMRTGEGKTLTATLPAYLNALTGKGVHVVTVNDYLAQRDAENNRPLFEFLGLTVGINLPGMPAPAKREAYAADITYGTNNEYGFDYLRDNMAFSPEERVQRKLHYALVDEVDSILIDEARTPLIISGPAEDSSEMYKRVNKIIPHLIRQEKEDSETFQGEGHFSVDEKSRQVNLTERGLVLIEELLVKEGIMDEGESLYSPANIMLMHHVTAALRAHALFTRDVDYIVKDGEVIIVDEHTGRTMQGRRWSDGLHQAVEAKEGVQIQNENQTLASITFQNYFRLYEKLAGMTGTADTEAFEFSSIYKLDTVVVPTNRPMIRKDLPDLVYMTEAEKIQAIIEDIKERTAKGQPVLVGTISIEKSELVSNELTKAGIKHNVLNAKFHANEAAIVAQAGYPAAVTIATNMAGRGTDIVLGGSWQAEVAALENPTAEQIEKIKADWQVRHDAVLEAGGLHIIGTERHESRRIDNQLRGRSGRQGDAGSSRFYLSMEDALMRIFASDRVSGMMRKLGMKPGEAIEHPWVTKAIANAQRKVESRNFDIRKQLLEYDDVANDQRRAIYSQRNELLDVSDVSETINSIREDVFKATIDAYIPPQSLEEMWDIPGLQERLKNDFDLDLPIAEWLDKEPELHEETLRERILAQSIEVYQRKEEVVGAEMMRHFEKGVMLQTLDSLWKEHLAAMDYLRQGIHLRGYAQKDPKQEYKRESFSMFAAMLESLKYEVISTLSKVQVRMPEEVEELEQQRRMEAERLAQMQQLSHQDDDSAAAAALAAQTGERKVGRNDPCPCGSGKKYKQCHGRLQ

Regarding `O=C(COCc1nc(-c2ccncc2)no1)N1CCCCCC1`, the Percent Effect in [1] was -5.55%; in assay [2], 5.2%; in [3], -3.82%; in assay [4], 21.3%; in assay [5], -35.1%; in [6], -55.2%. The Percent Effect turned out to be 8.65% in assay [7]; 15.5% in [8]; 5.38% in assay [9]; 13.6% in assay [10]; 120% in assay [11].

On to `Cc1nn(C)cc1CN(C)Cc1cc2c(cc1OC(F)F)OCO2`, for which the Percent Effect in [1] was -4.54%; in [2], 0%; in [3], -4.17%; in assay [4] it was -1.2%; in assay [5] it was 1.07%; in [6], -0.744%. Moreover, the Percent Effect in [7] is -3.18%; in [8], -8.11%; in assay [9] it was -1.07%; in assay [10], 3.7%; in [11], -3.28%.

For the compound `COCCn1ccc(NC(=O)Nc2ccc(C(N)=O)c(F)c2)n1`, the Percent Effect in assay [1] was -4.16%; in assay [2], -7.89%; in assay [3], 10.9%; in [4], -0.377%; in assay [5] it was -3.41%; in [6], -4.73%. Besides, the Percent Effect in assay [7] is 13.3%; in assay [8], -2.4%; in assay [9] it was 0%; in assay [10], 0%; in assay [11] it was 75.5%.

For `Cc1noc(C2CCCCN2C(=O)NC2CCCC2)n1` (stereo not given), the Percent Effect in [1] was 1.58%; in assay [2] it was 7.89%; in assay [3] it was 5.88%; in assay [4], -7.67%; in [5], -9.25%; in assay [6], -2.37%. The Percent Effect in [7] was 21.8%; in [8], 0.903%; in assay [9], 2.13%; in [10], 2.6%; in assay [11] it was -4.56%.

`Cc1occc1C(=O)N1CCC2(CC1)CC(c1cccnc1)C(=O)N2C` (stereo not given): the Percent Effect in assay [1] was -1.69%; in assay [2], 10.7%; in assay [3], -2.33%; in assay [4] it was 5.45%; in [5] it was -1.74%; in [6], -19.9%. In addition, the Percent Effect is 5.64% in assay [7]; -9.07% in [8]; 2.08% in [9]; 12.5% in assay [10]; -5.44% in [11].

Turning to `COCCN(Cc1ccc(F)cc1Cl)C(=O)c1cccc[n+]1[O-]`, the Percent Effect was -4.42% in assay [1]; -1.39% in [2]; 3.97% in assay [3]; -0.933% in assay [4]; -1.65% in [5]; 6.18% in assay [6]. Moreover, the Percent Effect in assay [7] was 12.3%; in assay [8] it was -7.04%; in assay [9] it was 1.05%; in assay [10], 7.69%; in assay [11], -2.92%.

Take `COc1nc(C)c(C(=O)N(C)Cc2nc(-c3ccccn3)no2)s1`: the Percent Effect in assay [1] was -2.52%; in [2], 13.3%; in assay [3] it was -11.2%; in assay [4], 4.23%; in [5] it was 4.97%; in assay [6], -3.65%. Also, the Percent Effect in assay [7] was 18.3%; in assay [8], -0.294%; in assay [9], 6.01%; in [10] it was 13.6%; in assay [11], -0.207%.

`CC(O)CN1CCN(C(=O)c2ccc(N(C)C)nn2)CC1` (stereo not given): the Percent Effect in assay [1] is -4.58%; in assay [2] it was 10.4%; in assay [3], -1.75%; in assay [4] it was 11.7%; in assay [5], 3.93%; in [6], 4.27%. The Percent Effect in [7] was 1.18%; in assay [8] it was 17.9%; in assay [9] it was 3.88%; in assay [10], 12.2%; in assay [11], -9.31%.

`O=C(c1ccc2c(c1)OCO2)N1CCCSCC1CN1CCCC1` (stereo not given): the Percent Effect in assay [1] is -4.51%; in assay [2], 7.79%; in [3], 6.33%; in assay [4] it was 7.89%; in assay [5], -1.08%; in assay [6], 5.81%. Further, the Percent Effect in [7] is 8.53%; in assay [8] it was -0.0393%; in assay [9] it was 8.47%; in assay [10] it was 11.5%; in [11], -7.09%.

For `CCC(C)NC(=O)N1CCCn2cnc(CO)c2C1` (stereo not given), the Percent Effect was -0.731% in assay [1]; 2.74% in assay [2]; 1.02% in [3]; 5.8% in assay [4]; 0.198% in [5]; 2% in [6]. For the same compound, the Percent Effect stood at 4.54% in assay [7]; 6.37% in [8]; 6.25% in assay [9]; 6.17% in [10]; 1.09% in [11].
